# High-throughput results as filed in PubChem BioAssay.
# Most compounds without a hit are left out; they make up all but 31% or so of the library.
# CYP2C9 act = increases human cytochrome P450 2C9 activity. AID 1024. P11712. hit rate 1.4% among 96,000. recombinant CYP2C9, luciferin-H conversion, luminescence; active compounds read high; factor 1 = untreated enzyme, 0 = blocked. activation factor at 5 µM;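 active = activation factor of 2 or more for CYP2C9 at a 5 µM dose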
# Target sequence (P11712 whole entry, looked up): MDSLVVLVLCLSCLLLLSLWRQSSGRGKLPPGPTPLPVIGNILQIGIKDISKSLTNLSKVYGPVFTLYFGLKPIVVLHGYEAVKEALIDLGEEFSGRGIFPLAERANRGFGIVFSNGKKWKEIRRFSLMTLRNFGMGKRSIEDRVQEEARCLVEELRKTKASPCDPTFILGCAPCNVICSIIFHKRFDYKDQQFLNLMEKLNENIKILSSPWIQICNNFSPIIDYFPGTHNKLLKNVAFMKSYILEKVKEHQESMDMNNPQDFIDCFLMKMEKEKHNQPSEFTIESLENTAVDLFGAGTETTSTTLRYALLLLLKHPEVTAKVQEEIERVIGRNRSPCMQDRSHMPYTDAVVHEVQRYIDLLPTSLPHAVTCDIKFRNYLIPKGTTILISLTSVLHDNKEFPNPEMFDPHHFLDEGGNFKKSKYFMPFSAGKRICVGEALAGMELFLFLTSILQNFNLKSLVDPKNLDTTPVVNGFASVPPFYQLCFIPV
# CYP2C19 inh = human CYP2C19 inhibition; P33261; CYP2C19 Supersomes, luciferin-H EGE luminescence, 30 min; inhibition, % at 5 µM; hit rate 21% among 96,000;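 active = CYP2C19 inhibition above a set limit at 5 µM in the primary screen, cut at about 50% in these data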
# CYP2C19 activ = cytochrome P450 2C19 (human) activation. P33261. recombinant CYP2C19, luciferin-H EGE luminescence; active compounds read high; 0 = fully inhibited enzyme, 1 = untreated enzyme. activation factor at 5 µM. 96,000 tested, under 10 active. AID 1025;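 active = activation factor of at least 2 at 5 µM in the primary screen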
# PLAP act = activators of human placental alkaline phosphatase; P05187; purified PLAP enzyme, luminescent substrate read-out; active compounds read high; activation fold at 20 µM; hit rate 1.2% among 96,000; AID 696; in the data active = activation fold above about 2
# CYP2C9 inh = blocks human cytochrome P450 2C9. inhibition, % at 5 µM. hit rate 20% among 96,000. AID 777. CYP2C9 Supersomes, luciferin-H conversion, luminescence;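 active = blocking of liver enzyme CYP2C9 beyond about 50% at 5 µM, limit read from the data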
# Numbers stand for hits; - = inactive; . = no result given.
SMILES,CYP2C9 act,CYP2C19 inh,CYP2C19 activ,PLAP act,CYP2C9 inh
CCOC(=O)c1cccc(NC(=O)CSc2nnc(-c3ccoc3C)n2CCOC)c1,-,82.9,-,-,89.0
O=C(CCN1CCN(c2ccc(F)cc2)CC1)Nc1ccccc1F,-,66,-,-,60
CC(C)c1nccn1S(=O)(=O)c1cc(Cl)ccc1Cl,-,-,-,-,-
Clc1ccc(OCc2nnc(SCc3nnc(-c4ccccc4)o3)o2)c(Cl)c1,-,92,-,-,-
N#Cc1c(-c2ccco2)cc(C2CC2)nc1SCC(=O)c1ccccc1,-,-,-,-,-
COC(=O)c1cn(-c2ccccc2)nc1-c1ccccc1,-,-,-,-,-
NC(=O)CC(O)c1cccc(Cl)c1 (stereo unspecified),-,-,-,-,-
CCCOc1ccc2oc(=O)c3c(c2c1)CCCN3C(=O)CN1CCc2ccccc2C1,-,89,-,-,64
Cc1ccccc1CNC(=O)Nc1cccs1,-,72,-,-,-
Cn1nnnc1SCc1ccc(F)cc1,-,55.8,-,-,-
COc1ccccc1NS(=O)(=O)c1ccc(NC(=O)c2nc3ncccn3n2)cc1,-,-,-,-,-
COCCn1c(SCC(=O)Nc2cccc(OC)c2)nnc1-c1ccc(Cl)cc1,-,94,-,-,67
CCC(C)C(NC(=O)[C@@H](NC(=O)c1ccccc1F)C(C)C)C(=O)OC (stereo partly specified),-,-,-,-,-
c1ccc(CCNc2ncnc3nc[nH]c23)cc1,-,-,-,2.2,-
O=S(=O)(Cc1ccccc1)N1CCN(C2Cc3ccccc3C2)CC1,-,-,-,-,-
O=C(NCCc1ccccc1F)[C@@H]1CSC2c3ccccc3C(=O)N21 (stereo partly specified),-,-,-,-,-
Cc1cccnc1NC(=O)C1CCN(S(=O)(=O)c2cccs2)CC1,-,-,-,-,-
O=C(NCc1ccc2c(c1)OCO2)C1CC(c2ccc(Cl)cc2)=NO1 (stereo unspecified),-,-,-,-,-
CC1(C)CC(=O)C2=C(C1)OC(c1cccs1)C(C#N)=C2N (stereo unspecified),-,82.7,-,-,67.9
CCN(CC(=O)N1CCOCC1)S(=O)(=O)c1ccc(C)cc1,-,-,-,-,-
COCCNc1nc(SCc2ccccc2)nc2sc3c(c12)CCC3,-,-,-,-,-
CCCCCc1nnc(NC(=O)C(=O)OCC)s1,-,-,-,-,-
COC(=O)c1[nH]c2ccccc2c1NC(=O)CN1CCN(c2cccc(OC)c2)C(C)C1 (stereo unspecified),-,-,-,-,-
COc1cccc(C(=O)Nc2nc(-c3ccc4c(c3)OCO4)cs2)c1,-,-,-,-,-
CC(Oc1ccc(Cl)cc1)c1ccnn1S(=O)(=O)c1ccc(Cl)cc1 (stereo unspecified),-,-,-,-,82
SMILES,CYP2C9 act,CYP2C19 inh,CYP2C19 activ,PLAP act,CYP2C9 inh
CC(=O)c1ccc(N2CCN(C(=O)CCS(=O)(=O)c3ccc(C)cc3)CC2)cc1,-,-,-,-,-
CCOc1cc(C(=O)N(C)c2ccccc2)cc(OCC)c1OCC,-,57.2,-,-,-
Cc1cc(C)n(C(=O)c2cccc(S(=O)(=O)N3CCOCC3)c2)n1,-,59,-,-,-
Cc1ccc2c(Cl)cc(Cl)c(OCC(=O)Nc3cc(C)on3)c2n1,-,50.1,-,-,-
O=C1CC(=O)C(n2cncn2)C(c2ccc(Cl)cc2)C1 (stereo unspecified),-,-,-,-,-
Cc1ccc(CNC(=O)CCc2nc(-c3cccs3)no2)cc1,-,70,-,-,68
Cc1ccc(-c2noc(CN3C(C)CCCC3C)n2)cc1 (stereo unspecified),-,51,-,-,-
COc1ccccc1-c1ccc(Nc2cccc(C(C)=O)c2)nn1,-,80,-,-,-
CC(=O)N1CCC(N(C(=O)Nc2ccc(F)cc2)C2CCCC2)CC1,-,-,-,-,-
O=C(Cn1ccc2ccccc2c1=O)NCCC(=O)Nc1ccc2c(c1)OCCO2,-,-,-,-,-
CCOC(=O)c1cc(C#N)c(Oc2ccccc2OC)nc1-c1ccccc1,-,-,-,-,64
CCOc1ccccc1NC(=O)c1cccc(NC(=O)c2ccco2)c1,-,76,-,-,-
COc1ccc(N2CCN(C(=S)Nc3cc(C)ccc3C)CC2)cc1,-,-,-,-,-
COC(=O)CN1C(=O)C(O)(CC(=O)c2ccccc2)c2ccccc21 (stereo unspecified),-,51,-,-,-
O=C(O)c1ccc(S(=O)(=O)NC2CCCCC2)cc1,-,-,-,-,-
CCOC(=O)N1CCN(C(=O)CCc2ccc(S(=O)(=O)NCCc3ccccc3)cc2)CC1,-,82.3,-,-,77.7
O=C(NCc1nnc(SC/C=C/c2ccccc2)o1)c1ccco1,-,-,-,-,-
CN1CCN(Cc2cc(COCc3ccccc3)c3cccnc3c2O)CC1,-,-,-,2.2,-
COc1ccc(NC(=S)NNC(=O)C(C)n2nc(C)c([N+](=O)[O-])c2C)cc1 (stereo unspecified),-,-,-,2.3,-
COc1ccc(CNC(=O)Nc2ccc(OC)cc2)cc1,-,59.0,-,-,-
CC(C(=O)Nc1ccccc1C(=O)N1CCCC1)n1nnc2ccccc21 (stereo unspecified),-,-,-,-,-
Cc1ccc(N(C(=O)C2CCCO2)C2C=CS(=O)(=O)C2)cc1Cl (stereo unspecified),-,-,-,-,-
Cc1ccc(CNc2ccc3c(c2)OCO3)cc1,-,-,-,-,-
O=C(C1CCCCN1S(=O)(=O)c1ccccc1)N1CCN(Cc2ccccc2)CC1 (stereo unspecified),-,62,-,-,-
Oc1cccc(-c2nc3c4c(ncn3n2)-c2ccccc2CC42CCCC2)c1,-,-,-,-,-
SMILES,CYP2C9 act,CYP2C19 inh,CYP2C19 activ,PLAP act,CYP2C9 inh
NC(=O)c1cc(Cc2ccccc2)sc1NC(=O)c1ccco1,-,-,-,-,56
COC(=O)c1[nH]c2ccc(Br)cc2c1NC(=O)CN1CCN(C2CCCCC2)CC1,-,-,-,-,-
CCOC(=O)N1CCN(c2cc(C)c(C(C)=O)cc2F)CC1,-,-,-,-,-
Cc1ccc(Nc2nc(N)nc(CN3CCN(C(=O)c4ccco4)CC3)n2)cc1Cl,-,78,-,-,85
CCOC(=O)CSc1ncc(OC)c(Sc2ccc(OC)cc2)n1,-,-,-,-,83.9
COC(=O)c1cc(NS(=O)(=O)c2ccc(N3CCCCC3)c([N+](=O)[O-])c2)cc(C(=O)OC)c1,-,-,-,-,-
Clc1cccc(Cl)c1Cn1c(-c2cccnc2Cl)nc2ccccc21,-,-,-,-,-
CC(C)Cn1cnc2c(c(-c3ccccc3)c(-c3ccccc3)n2Cc2ccco2)c1=N,-,-,-,-,-
Cc1cc(C)c(NC(=O)C(C)Sc2nnc(-c3ccco3)n2-c2ccccc2)c(C)c1 (stereo unspecified),-,90,-,-,66
CC1(C)CC(=O)C2(CC3=C(CC(C)(C)CC3=O)O2)C(=O)C1,-,-,-,-,-
